The text below walks through data of PubChem BioAssay (NCI).

The panel holds about 83,000 compounds, 20% with a hit somewhere; the sample as a whole holds those more often.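 Percent growth is the endpoint: 0 to 100 indicates growth inhibition (40 means 60% inhibition), 0 means no net growth, and negative values indicate cell death.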 A number with no mark means an inactive call. Activity calls are given as the source filed them. Rule for the calls: active = growth percent below 10; inactive = the rest.

Among the test systems are SR leukemia; RPMI-8226 leukemia; OVCAR-8 ovarian; OVCAR-5 ovarian; OVCAR-4 ovarian; SK-OV-3 ovarian; OVCAR-3 ovarian; HS 578T breast; NCI/ADR-RES ovarian.
What all share (experiment): NCI-60 one-dose screen, 48 h (100 = growth as untreated, 0 = no growth, -100 = all killed)
What all share (settings): 10 µM unless noted

In the case of `COc1ccc(C(=O)COc2cccc(/C=C3\CSc4ccc(Cl)cc4C3=O)c2)cc1`, the growth in the assay on SR leukemia was 20%; in the assay on RPMI-8226 leukemia it was -13.7% (active); in the assay with OVCAR-8 ovarian, 78.4%; with OVCAR-5 ovarian, 93.5%; in the assay on OVCAR-4 ovarian, 64.6%; in the assay on SK-OV-3 ovarian it was 94.6%. For the same compound, the growth was 88% in the assay on OVCAR-3 ovarian, 91% in the assay on HS 578T breast and 84.3% with NCI/ADR-RES ovarian.
On to `COc1ccc(CNC(=O)c2c(C)n([O-])c3cc(F)c(F)cc3[n+]2=O)cc1`, for which the growth in the assay on SR leukemia was 37.5%; with RPMI-8226 leukemia, 86%; in the assay with OVCAR-8 ovarian, 88%; in the assay on OVCAR-5 ovarian it was 99.5%; in the assay on OVCAR-4 ovarian, 116%; in the assay with SK-OV-3 ovarian it was 111%. Besides, the growth with OVCAR-3 ovarian is 56%; with HS 578T breast it was 97.3%; in the assay with NCI/ADR-RES ovarian it was 108%.
With `CCOC(=O)c1sc(NC(=O)COc2ccc(/C=C3\CCc4cc(OC)ccc4C3=O)cc2)nc1C`, the growth in the assay on SR leukemia is 44.3%; in the assay with RPMI-8226 leukemia it was 42.5%; in the assay with OVCAR-8 ovarian it was 90.5%; with OVCAR-5 ovarian it was 103%; with OVCAR-4 ovarian, 92.6%; with SK-OV-3 ovarian it was 122%. The figures for the growth in the assay with OVCAR-3 ovarian, with HS 578T breast and in the assay with NCI/ADR-RES ovarian were 105%, 94.4% and 86.6%, respectively.
For `Nc1nc(NC2CC2)c2ncn(C3C=CC(CO)C3)c2n1` (centres undefined), the growth with SR leukemia is 80.8%; with RPMI-8226 leukemia, 111%; in the assay with OVCAR-8 ovarian, 93.9%; in the assay on OVCAR-5 ovarian, 103%; in the assay on OVCAR-4 ovarian, 106%; with SK-OV-3 ovarian it was 117%. In addition, the growth in the assay with OVCAR-3 ovarian is 110%; in the assay with HS 578T breast, 104%; in the assay on NCI/ADR-RES ovarian, 104%.
As for `O=C(NCCCl)NCCN1c2nc3ccccc3cc2Sc2cc3ccccc3nc21`, the growth in the assay on SR leukemia was 35.9%; with RPMI-8226 leukemia it was 42%; in the assay on OVCAR-8 ovarian it was 56.2%; with OVCAR-5 ovarian, 82.2%; in the assay on OVCAR-4 ovarian it was 49.5%; in the assay on SK-OV-3 ovarian, 77.1%. Besides, the growth in the assay on OVCAR-3 ovarian is 142%; in the assay with HS 578T breast it was 58%; in the assay on NCI/ADR-RES ovarian it was 57.4%.
As to `COC(=O)c1cc2c(/C=C3/NC(=S)NC3=O)coc2n1C`, the growth was 78.3% in the assay with SR leukemia; 75.8% with RPMI-8226 leukemia; 76.3% with OVCAR-8 ovarian; 96.7% in the assay on OVCAR-5 ovarian; 112% in the assay on OVCAR-4 ovarian; 68.5% in the assay with SK-OV-3 ovarian. Besides, the values for the growth in the assay with OVCAR-3 ovarian, in the assay on HS 578T breast and with NCI/ADR-RES ovarian were 95.6%, 66.3% and 105%, respectively.
With `O=c1[nH]c(SCc2ccccc2)nc2nc(Nc3ccc(NC(=S)Nc4ccccc4)cc3)nc(-c3ccc(O)cc3O)c12`, the growth in the assay on SR leukemia is 54.8%; in the assay with RPMI-8226 leukemia it was 96.5%; with OVCAR-8 ovarian, 108%; in the assay on OVCAR-5 ovarian, 87.5%; in the assay on OVCAR-4 ovarian it was 100%; in the assay on SK-OV-3 ovarian, 91.4%. In addition, the growth is 81.1% in the assay on OVCAR-3 ovarian, 107% with HS 578T breast and 99.3% in the assay on NCI/ADR-RES ovarian.
Consider `CSc1nc(-c2ccc(O)cc2O)c2c(=O)[nH]c(Nc3ccc(S(=O)(=O)Nc4nc(C)cc(C)n4)cc3)nc2n1`, for which the growth in the assay with SR leukemia was 63.3%; with RPMI-8226 leukemia it was 99.2%; in the assay with OVCAR-8 ovarian, 107%; in the assay on OVCAR-5 ovarian it was 90%; in the assay on OVCAR-4 ovarian, 108%; with SK-OV-3 ovarian it was 105%. In addition, the figures for the growth in the assay on OVCAR-3 ovarian, in the assay on HS 578T breast and with NCI/ADR-RES ovarian were 98.1%, 119% and 97.5%, respectively.
As to `c1ccc(N2c3nc4ccccc4cc3Sc3cc4ccccc4nc32)nc1`, the growth in the assay on SR leukemia was 77.7%; in the assay on RPMI-8226 leukemia, 80.9%; in the assay on OVCAR-8 ovarian it was 88.8%; in the assay with OVCAR-5 ovarian, 81.9%; in the assay with OVCAR-4 ovarian it was 102%; in the assay with SK-OV-3 ovarian, 104%. Besides, the growth was 96.7% with OVCAR-3 ovarian, 83.2% with HS 578T breast and 82.7% in the assay with NCI/ADR-RES ovarian.
For the compound `N#Cc1c(-c2ccccc2)cc(-c2ccccc2)n(CCCCC(=O)O)c1=O`, the growth with SR leukemia was 65.1%; in the assay with RPMI-8226 leukemia, 96.2%; in the assay with OVCAR-8 ovarian, 96%; in the assay on OVCAR-5 ovarian, 98%; in the assay with OVCAR-4 ovarian it was 115%; with SK-OV-3 ovarian, 136%. For the same compound, the growth is 101% in the assay with OVCAR-3 ovarian, 101% with HS 578T breast and 80.5% with NCI/ADR-RES ovarian.
Turning to `COc1cccc(C2=NN(C(C)=O)C(c3cc(OC)c(OC)c(OC)c3)C2)c1` (centres undefined), the growth was -6.23% (active) in the assay with SR leukemia; 4.18% (active) in the assay on RPMI-8226 leukemia; 37.5% with OVCAR-8 ovarian; 58.3% in the assay on OVCAR-5 ovarian; 48.5% in the assay with OVCAR-4 ovarian; 30.4% in the assay on SK-OV-3 ovarian. Besides, the growth is 33.1% with OVCAR-3 ovarian, 15.4% with HS 578T breast and 19% in the assay with NCI/ADR-RES ovarian.
